From PubChem
The list is not random: actives were taken first. Their share in the collection is about 2.1%.
EP2 antag: EP2 receptor (human) inhibition | inhibition, % at 25 µM | C6 glioma cells expressing human EP2, cAMP TR-FRET; cells stimulated with saturating PGE2 | 260,000 compounds, 0.52% hits | P43116;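 active means percent inhibition above 40 after rounding to a whole number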;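 further: rat C6 glioma host cells with rolipram phosphodiesterase inhibitor present; the protocol text gives 20 µM as final concentration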
CHT PAM: human CHT allosteric activation; 310,000 compounds, 0.49% hits; AID 488977; CHT-expressing cells, membrane potential dye, choline EC20; stronger effect = higher value; LV-AA mutant CHT in HEK293 cells; B-score at 10 µM; Q9GZV3;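 active means initial fluorescence not abnormally high and integrated response B-score, plate-corrected, over 3 SD above library mean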
Target sequence (Q9GZV3 whole entry, looked up): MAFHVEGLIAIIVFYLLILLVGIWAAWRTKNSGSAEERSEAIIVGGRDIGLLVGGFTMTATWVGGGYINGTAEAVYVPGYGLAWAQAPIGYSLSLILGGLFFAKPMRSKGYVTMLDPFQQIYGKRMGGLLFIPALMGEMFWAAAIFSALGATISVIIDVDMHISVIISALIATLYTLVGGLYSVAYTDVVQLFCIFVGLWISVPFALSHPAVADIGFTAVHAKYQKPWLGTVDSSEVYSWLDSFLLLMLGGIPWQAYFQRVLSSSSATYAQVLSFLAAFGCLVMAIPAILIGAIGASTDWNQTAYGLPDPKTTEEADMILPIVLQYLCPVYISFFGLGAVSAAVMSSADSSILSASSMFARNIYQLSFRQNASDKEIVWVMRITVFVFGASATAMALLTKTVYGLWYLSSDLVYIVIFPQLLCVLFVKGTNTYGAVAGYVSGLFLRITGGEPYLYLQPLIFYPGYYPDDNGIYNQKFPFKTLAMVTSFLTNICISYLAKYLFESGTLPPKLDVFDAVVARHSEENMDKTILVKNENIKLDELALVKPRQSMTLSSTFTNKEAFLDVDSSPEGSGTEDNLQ
EP2 mod: modulates human prostaglandin E2 receptor EP2 signaling | P43116 | induction, % at 25 µM | 260,000 compounds, 0.83% hits | AID 940 | EP2-expressing cells, cAMP HTRF FRET, PGE2 co-stimulation;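 active means compounds whose cAMP rise, as percent of the full-agonist control response, exceeds 60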;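 further: rat C6 glioma line stably carrying human EP2 under a CMV promoter; the protocol text gives 20 µM as final concentration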
CHT block: inhibitors of human choline transporter CHT. B-score at 10 µM. CHT-expressing cells, membrane potential dye, choline response; stronger effect = lower value. AID 488975. 310,000 compounds, 0.86% hits. Q9GZV3;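 active means B-score over 3 SD under the library average, and starting fluorescence ratio not unusually high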;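 further: choline stimulus applied at its EC90 after an EC20 pre-addition; B-score computed on integrated fluorescence ratio after choline addition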
CHT inh conf: confirmation of human choline transporter CHT inhibitors; shares compounds with CHT block; CHT-expressing cells, choline membrane potential dye; LV-to-AA substituted CHT, HEK293 cells; CHT activity remaining % of control (stronger effect = lower value), % at 10 µM; 2,400 compounds, 70% hits;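 active means choline transporter activity left, mean of duplicates at 10 µM, below buffer-only control mean minus 3 SD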;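 further: depolarization triggered by choline at its EC90 following an EC20 pre-addition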
HEK293 CHT ctr: activity in parental HEK293 cells lacking CHT. shares compounds with CHT block. membrane potential dye, choline response; active = decrease or increase beyond buffer ±3SD. membrane potential ratio readout (active if shifted either direction beyond buffer ±3SD; no single direction) at 10 µM. 2,400 compounds, 4% hits. AID 493222;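 further: parental cells lack the transporter so any hit is non-specific; ratio is peak minus trough fluorescence over baseline after EC90 choline challenge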
Each line names hits and unclear results; the compound was inactive in the other large screens (follow-up assays come after a bar, where shown).

CC(=O)N1c2ccc(S(=O)(=O)NCCC(=O)NC3CCCC(C)C3C)cc2CC1C (stereo unspecified)	CHT block -6.8 (no result: EP2 antag, EP2 mod) | CHT inh conf 38% | HEK293 CHT ctr inactive
COc1ccc(Cl)cc1NC(=O)CSc1nnc2c(n1)[nH]c1ccc(F)cc12	none (no result: CHT PAM, CHT block)
COc1ccc(NC(=O)N(Cc2ccco2)Cc2cc3cc4c(cc3[nH]c2=O)OCCO4)cc1	none (no result: CHT PAM, CHT block)
COc1ccc2cc(CN(CCN3CCOCC3)C(=O)Nc3ccc(Cl)cc3)c(=O)[nH]c2c1	none (no result: CHT PAM, CHT block)
CNCc1c(OCc2ccc(F)cc2)ccc2ccccc12	CHT block -7.9 | CHT inh conf 41% | HEK293 CHT ctr -13
N#Cc1cn(CC(=O)Nc2ccccc2C(F)(F)F)c2ccccc12	none (no result: CHT PAM, CHT block)
CCc1c(C)sc(N)c1C(N)=O	none (no result: CHT PAM, CHT block)
Cc1ccccc1NS(=O)(=O)c1ccc(N2CCCC2=O)cc1	CHT block -5 | CHT inh conf inactive | HEK293 CHT ctr inactive
COc1cc(CN(C)Cc2cc(=O)n3ccsc3n2)ccc1OC(F)F	CHT block -5.57 | CHT inh conf 59.4% | HEK293 CHT ctr inactive
Cc1ccc2[nH]c3c(c2c1)CN(C(=O)CN1CCN(Cc2ccc4c(c2)OCO4)CC1)CC3	CHT block -5.63 | CHT inh conf 38.0% | HEK293 CHT ctr inactive
O=C(COc1ccccc1-c1ccccc1)NNC(=O)NC1CCCCC1	CHT block -6.3 | CHT inh conf 34% | HEK293 CHT ctr inactive
Cc1ccc(-c2nnc(N3CCCCC3)c3ccccc23)cc1S(=O)(=O)N1CCN(C)CC1	CHT block -7.3 | CHT inh conf 42% | HEK293 CHT ctr inactive
Cc1nn(CC2CC2)c(=O)n1-c1cccc(Cl)c1	CHT block -5.8 | CHT inh conf inactive | HEK293 CHT ctr inactive
Cc1cc(NC(=O)C(=O)Nc2ccc3c(c2)OCCO3)ccc1-n1cnnn1	none (no result: CHT PAM, CHT block)
Cc1nc(SCC(=O)Nc2ccc(S(=O)(=O)N(C)C)cc2)c2c(C)c(C)sc2n1	none (no result: CHT PAM, CHT block)
CS(=O)(=O)C1=NSC2=NC(=O)/C(=C\c3ccc(OS(=O)(=O)c4ccccc4)cc3)C(=N)N21	CHT block -6.57 (no result: EP2 antag, EP2 mod) | CHT inh conf 57.9% | HEK293 CHT ctr inactive
N#C/C(=C/c1ccc(C(=O)O)cc1)C(=O)Nc1ccccc1	none
COc1ccc(CN(Cc2ccccc2-n2cccn2)CC2CCCO2)cc1OC (stereo unspecified)	none (no result: CHT PAM, CHT block)
COc1cc(CCCN2C(=O)C(=O)NC[C@H]2Cc2cccc3ccccc23)cc(OC)c1OC	CHT block -5.1 (no result: EP2 mod) | CHT inh conf 45% | HEK293 CHT ctr inactive
S=C(Nc1ccc(Cc2ccncc2)cc1)Nc1cccc(Cl)c1	CHT block -6.6 | CHT inh conf inactive | HEK293 CHT ctr inactive
O=C(O)CSC1=NCCS1	none (no result: CHT PAM, CHT block)
CCc1cc2ccc(C)c(C)c2nc1SCC(=O)Nc1c[nH]c(=O)[nH]c1=O	none (no result: CHT PAM, CHT block)
CC(C)c1ccc(NC(=O)CSc2nc(=O)n(CCCN3CCOCC3)c3c2CCC3)cc1	CHT block -4.9 (no result: EP2 antag, EP2 mod) | CHT inh conf 38% | HEK293 CHT ctr inactive
Cn1c(CN2CCOCC2)nnc1SCC(=O)Nc1cccc2ccccc12	none (no result: CHT PAM, CHT block)
COc1ccc(N(C(=O)Cn2nnc3ccccc32)C(C(=O)NCc2ccco2)c2ccncc2)cc1 (stereo unspecified)	CHT block -10 (no result: EP2 antag, EP2 mod) | CHT inh conf inactive | HEK293 CHT ctr inactive
Cc1cccc(Cn2c(SCC(O)CCl)nc3c2c(=O)[nH]c(=O)n3C)c1 (stereo unspecified)	none (no result: CHT PAM, CHT block)
CC1CCN(C(=O)CCCOc2cc(=O)n(C)c3ccccc23)CC1	CHT block -5.9 | CHT inh conf 69% | HEK293 CHT ctr inactive
Cc1oc(-c2ccc(Cl)cc2)nc1CN1CCC(C(=O)NCCCN2CCOCC2)CC1	none
CC(=O)N1c2ccc(S(=O)(=O)NCCC(=O)NC3CCCCCC3)cc2CC1C (stereo unspecified)	none (no result: EP2 antag, EP2 mod)
COc1ccc(NC(=O)COc2ccc(/C=C/C3=CCN(C)CC3)cc2OC)cc1	none (no result: EP2 antag, CHT PAM, CHT block)
NC(=O)/C(=C/c1ccco1)NC(=O)/C=C/c1ccccc1	none
COc1cccc(OC)c1OCCCCc1c(C)n[nH]c1C	none
Cc1c(Br)c(C(F)(F)F)nn1CC(=O)NCc1ccco1	CHT block -7.75 | CHT inh conf inactive | HEK293 CHT ctr inactive
Cc1c(Cc2ccccc2)c(=O)oc2c(O)c(O)ccc12	none (no result: CHT PAM, CHT block)
C=CCSc1nc2ccccc2n1Cc1nnc(-c2cccs2)o1	CHT block -6.17 | CHT inh conf 59.5% | HEK293 CHT ctr inactive
